Results filed as inconclusive are left out. Calls of active or inactive are those of the source. The call rests on the fitted dose curve; in most records, active means well fitted cell-killing curve with a large enough effect; inconclusive means small, poorly fitted or top-dose-only effect, or effect the other way; inactive means no such curve, though single readings can be large or run the other way.

A short description of assay [1]: Quantitative High-Throughput drug screen in 47 multiple myeloma cell lines against the NCATS MIPE library collection: XG1_PLB cell viability assay (AID 1919866). Further: nearly all actives have a fitted effect of over 35% in size. Further: potency means the concentration at half of the fitted maximal effect. The procedure, abridged:
(§1)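 Readout: median RLU from CellTiter-Glo after 5 min at room temperature. Preceding step was 48 h drug treatment of 500 cells/well at 37 °C, 5% CO2, with DMSO-only and media-only control wells.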

A short description of assay [2]: Quantitative High-Throughput drug screen in 47 multiple myeloma cell lines against the NCATS MIPE library collection: VP6_DJ cell viability assay (AID 1919867). Further: nearly all actives have a fitted effect of over 40% in size. Further: potency means the concentration at half of the fitted maximal effect. A digest of the protocol: as §1
A short description of assay [3]: Quantitative High-Throughput drug screen in 47 multiple myeloma cell lines against the NCATS MIPE library collection: PE2_PLB cell viability assay (AID 1919869). Further: nearly all actives have a fitted effect of over 35% in size. Further: potency means the concentration at half of the fitted maximal effect. A digest of the protocol:
as §1

Assay [4] in a line: Quantitative High-Throughput drug screen in 47 multiple myeloma cell lines against the NCATS MIPE library collection: PCM6_Riken cell viability assay (AID 1919870). Further: nearly all actives have a fitted effect of over 30% in size. Further: potency means the concentration at half of the fitted maximal effect. A digest of the protocol:
as §1

A short description of assay [5]: Quantitative High-Throughput drug screen in 47 multiple myeloma cell lines against the NCATS MIPE library collection: RPMI8226_ATCC cell viability assay (AID 1919871). Further: nearly all actives have a fitted effect of over 30% in size. Further: potency means the concentration at half of the fitted maximal effect. The procedure, abridged:
as §1

A short description of assay [6]: Quantitative High-Throughput drug screen in 47 multiple myeloma cell lines against the NCATS MIPE library collection: OPM2_DSMZ cell viability assay (AID 1919872). Further: nearly all actives have a fitted effect of over 30% in size. Further: potency means the concentration at half of the fitted maximal effect. A digest of the protocol: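 Luminescent ATP measurement with CellTiter-Glo gives viability, scaled between DMSO-only wells (100%) and media-only wells (0%). Cells, 500 per well, faced library compounds for 48 hours at 37C.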

The nature of assay [7]: Quantitative High-Throughput drug screen in 47 multiple myeloma cell lines against the NCATS MIPE library collection: KMS11_JCRBsus cell viability assay (AID 1919873). Further: nearly all actives have a fitted effect of over 50% in size. Further: potency means the concentration at half of the fitted maximal effect. The procedure, abridged: as §1
The nature of assay [8]: Quantitative High-Throughput drug screen in 47 multiple myeloma cell lines against the NCATS MIPE library collection: UTMC2_PLB cell viability assay (AID 1919868). Further: nearly all actives have a fitted effect of over 55% in size. The note with it: CellTiter-Glo ATP luminescence, 48 h; viability (% of DMSO control): at 45.8 µM (top of the series). A digest of the protocol:
as §1
A general note: Cellular ATP, detected with luciferase, serves as a proxy for viable cell number.

For `CC(=O)N[C@@H]1[C@H](O[C@@H]2c3ccc(c(Cl)c3)Oc3cc4cc(c3O[C@H]3O[C@H](CO)[C@@H](O)[C@H](O)[C@H]3NC(=O)CCCCCCCC(C)C)Oc3ccc(cc3Cl)C[C@H]3NC(=O)[C@H](N)c5ccc(O)c(c5)Oc5cc(O)cc(c5)[C@H](NC3=O)C(=O)N[C@H]4C(=O)N[C@H]3C(=O)N[C@@H]2C(=O)N[C@@H](C(=O)O)c2cc(O)cc(O[C@H]4O[C@H](CO)[C@@H](O)[C@H](O)[C@H]4O)c2-c2cc3ccc2O)O[C@H](CO)[C@@H](O)[C@@H]1O`, the Potency result in assay [1], in assay [2], in assay [3], in assay [4], in assay [5] and in assay [6] was “inactive” throughout. Further, in assay [7], the Potency entry is “inactive”.

In the case of `COc1ccc(C(C)=O)c(O)c1`, the Potency entry in assay [3], in assay [4], in assay [5], in assay [6] and in assay [7] was “inactive” in each case.

Take `OCc1ccccc1O[C@@H]1O[C@H](CO)[C@H](O)[C@H](O)[C@H]1O`: the Potency entry in assay [2], in assay [3], in assay [4], in assay [5], in assay [6] and in assay [7] was “inactive” each time.

As for `CCN1CCN(C(=O)N[C@H](C(=O)N[C@@H]2C(=O)N3C(C(=O)O)=C(CSc4nnnn4C)CS[C@@H]23)c2ccc(O)cc2)C(=O)C1=O`, the Potency result in assay [1], in assay [6] and in assay [7] was “inactive” each time.

As for `Cn1cc(-c2ccc3ncc(Cc4ccc5ncccc5c4)n3n2)cn1`, in assay [4], the Potency was 13.2 µM (active). The Potency entry in assay [5] and in assay [6] was “inactive” each time.

In the case of `O=C1NC(=O)[C@@H](c2cn3c4c(cccc24)CCC3)[C@H]1c1c[nH]c2ccccc12`, the Potency in assay [1] was 0.0332 µM (active); in assay [2] it was 0.526 µM (active); in assay [3], 1.87 µM (active); in assay [4] it was 5.9 µM (active); in assay [5] it was 16.6 µM (active); in assay [6], 1.32 µM (active). Besides, the Potency in assay [7] was 0.118 µM (active).

With `O=C(c1ccc(F)cc1)N1CCC[C@H](c2nc(-c3ccc(F)cc3)no2)C1`, the Potency result in assay [1], in assay [2], in assay [3], in assay [4], in assay [6] and in assay [7] was “inactive” throughout.

Regarding `O=C(O)CCCCC(CCSCc1ccccc1)SCc1ccccc1` (stereo not drawn), in assay [2], the Potency was 16.6 µM (active). Also, the Potency entry in assay [3], in assay [5] and in assay [6] was “inactive” each time.

Consider `NS(=O)(=O)OC[C@@H]1C[C@@H](n2ccc3c(N[C@H]4CCc5ccccc54)ncnc32)C[C@H]1O`, for which the Potency in assay [1] was 0.332 µM (active); in assay [2], 1.48 µM (active); in assay [4] it was 6.62 µM (active); in assay [7] it was 0.296 µM (active). The Potency result in assay [6] is “inactive”.

`CCCCCCCCCCCC(CC1OC(=O)C1CCCCCC)OC(=O)C(CC(C)C)NC=O` (stereo not drawn): the Potency entry in assay [1], in assay [3] and in assay [7] was “inactive” in each case. In addition, the results for the Potency in assay [2], in assay [4] and in assay [5] were 7.43 µM (active), 4.69 µM (active) and 18.7 µM (active), respectively.

Regarding `CC(N[C@H]1CCCC[C@H]1NC(=O)c1ccc(Cl)cc1)c1cccc2ccccc12` (stereo partly drawn), in assay [5], the Potency result was “inactive”.

On to `C[C@H](CCC(=O)O)[C@H]1CC[C@H]2[C@@H]3[C@H](O)C[C@@H]4C[C@H](O)CC[C@]4(C)[C@@H]3CC[C@]12C`, for which the Potency entry in assay [1], in assay [3], in assay [4], in assay [5], in assay [6] and in assay [7] was “inactive” throughout.

For `O=C(O)C(=O)Nc1cccc(C2=NN=N[N]2)c1`, the Potency entry in assay [1], in assay [2], in assay [3], in assay [4], in assay [5] and in assay [6] was “inactive” in each case.

On to `Cc1cc(C(=O)NOCCO)c(Nc2ccc(I)cc2F)n(C)c1=O`, for which the Potency result in assay [4], in assay [5] and in assay [7] was “inactive” each time.

Turning to `c1cc(CN2CCCNCCNCCCNCC2)ccc1CN1CCCNCCNCCCNCC1`, the Potency result in assay [1], in assay [2], in assay [3], in assay [5], in assay [6] and in assay [7] was “inactive” each time.

As to `CCCCCN=C(N)NN=Cc1c[nH]c2ccc(OC)cc12`, the Potency in assay [1] is 2.35 µM (active); in assay [3], 4.18 µM (active); in assay [5] it was 14.8 µM (active); in assay [6] it was 10.5 µM (active); in assay [7], 2.64 µM (active).

With `CC(C)(O)[C@H]1CC[C@@](C)([C@H]2[C@@H](O)C[C@@]3(C)[C@@H]4C[C@H](O[C@@H]5O[C@H](CO)[C@@H](O)[C@H](O)[C@@H]5O)[C@H]5C(C)(C)[C@@H](O[C@@H]6OC[C@@H](O)[C@H](O)[C@@H]6O)CC[C@@]56C[C@@]46CC[C@]23C)O1`, the Potency result in assay [1], in assay [8], in assay [4], in assay [5], in assay [6] and in assay [7] was “inactive” throughout.

As for `C[C@@H]1CC[C@@]2(OC1)OC1CC3C4CC=C5CC(O)CCC5(C)C4CCC3(C)C1[C@@H]2C` (stereo partly drawn), the Potency result in assay [3], in assay [4], in assay [5] and in assay [7] was “inactive” in each case.

`CON=C(C(=O)N[C@@H]1C(=O)N2C(C(=O)O)=C(CSC(=O)c3ccco3)CS[C@H]12)c1csc(N)n1`: the Potency entry in assay [1], in assay [2], in assay [3], in assay [6] and in assay [7] was “inactive” in each case.

In the case of `O=C(NCc1ccccc1)[C@H](Cc1ccccc1)NC(=O)[C@@H]1O[C@@H]1C(=O)NCCc1ccc(O)cc1`, the Potency is 14.8 µM (active) in assay [1] and 23.5 µM (active) in assay [3]. In addition, the Potency result in assay [2] and in assay [6] was “inactive” throughout.

These data come from PubChem BioAssay (NCATS).
